Experimental data: PMC4336329 (PLoS ONE, 2015)
Out of some 310,000 compounds screened, about 14,000 (4.5%) showed an effect of 50% or more. Effects have a minus sign here. For the sample, strong results were picked, then their nearest neighbours and some compounds at random.

Biological target: human ether-à-go-go-related gene (hERG) potassium channel (human, UniProt Q12809)
Assay: primary screen, population patch clamp on CHO cells stably expressing hERG; higher = less effect of the substance
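Also: peak tail current of the secondary pulse compared with the same well before compound.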

Sequence of human ether-à-go-go-related gene (hERG) potassium channel (Q12809 whole entry, looked up): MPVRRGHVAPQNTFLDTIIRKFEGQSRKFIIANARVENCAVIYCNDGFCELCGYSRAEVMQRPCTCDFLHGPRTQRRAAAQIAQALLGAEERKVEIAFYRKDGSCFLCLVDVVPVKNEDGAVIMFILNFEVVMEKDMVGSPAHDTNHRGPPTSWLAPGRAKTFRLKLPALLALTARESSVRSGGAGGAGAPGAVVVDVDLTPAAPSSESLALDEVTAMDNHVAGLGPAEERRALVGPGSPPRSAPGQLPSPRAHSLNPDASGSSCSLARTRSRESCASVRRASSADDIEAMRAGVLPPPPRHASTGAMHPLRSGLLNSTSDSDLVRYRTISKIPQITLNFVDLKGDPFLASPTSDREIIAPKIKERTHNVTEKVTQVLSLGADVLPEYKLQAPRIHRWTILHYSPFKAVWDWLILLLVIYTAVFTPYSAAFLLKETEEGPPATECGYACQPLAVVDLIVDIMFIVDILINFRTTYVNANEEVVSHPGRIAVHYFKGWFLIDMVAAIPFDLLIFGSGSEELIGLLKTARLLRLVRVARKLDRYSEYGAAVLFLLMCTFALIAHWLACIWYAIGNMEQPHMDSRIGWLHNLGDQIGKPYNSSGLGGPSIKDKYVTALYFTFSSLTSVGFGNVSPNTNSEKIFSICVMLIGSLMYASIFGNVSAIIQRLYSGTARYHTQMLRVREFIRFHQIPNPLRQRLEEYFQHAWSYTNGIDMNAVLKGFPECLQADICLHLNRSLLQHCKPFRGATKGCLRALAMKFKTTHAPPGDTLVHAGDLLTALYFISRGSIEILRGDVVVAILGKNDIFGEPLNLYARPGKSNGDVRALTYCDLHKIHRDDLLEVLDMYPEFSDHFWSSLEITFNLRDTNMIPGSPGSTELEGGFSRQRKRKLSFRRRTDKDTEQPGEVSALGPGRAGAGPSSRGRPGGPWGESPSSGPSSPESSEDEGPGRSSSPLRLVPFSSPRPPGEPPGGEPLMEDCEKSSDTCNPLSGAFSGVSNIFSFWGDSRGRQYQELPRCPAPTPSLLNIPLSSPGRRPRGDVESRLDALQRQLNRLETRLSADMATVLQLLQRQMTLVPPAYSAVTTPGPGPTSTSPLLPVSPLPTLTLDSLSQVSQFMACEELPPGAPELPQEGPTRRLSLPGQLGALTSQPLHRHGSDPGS

Going from `O=C(C1CC1)N1CCc2cc(Br)cc(S(=O)(=O)N3CCCCCC3)c21` to `COc1ccc(NC(=O)C2CCCN(S(=O)(=O)c3ccc4[nH]c(=O)ccc4c3)C2)cc1` (stereo not drawn), the “hERG current change (%, negative = inhibition) at 10uM” value rises from -16.5% to 9.08%.

Going from `O=C(N/N=C/c1ccncc1)c1ccc(OCc2ccccc2)cc1` to `O=C(N/N=C/c1ccoc1)c1ccccc1Br`, the “hERG current change (%, negative = inhibition) at 10uM” value rises from -0.12% to 16.9%.

Going from `O=C1NC(=O)/C(=C\c2ccc(Sc3ccc(Cl)cc3)o2)N1` to `CC(=O)N1N=C(c2ccc(Cl)cc2)CC1c1ccc([N+](=O)[O-])cc1` (stereo not drawn), the “hERG current change (%, negative = inhibition) at 10uM” value rises from 2.37% to 11.8%.

First: Oc1ccc(/C=N/Nc2nc(-c3cccnc3)nc3ccccc23)c(O)c1
Second: Cc1ccc(CNC(=O)c2cc(-c3ccccc3)nn2CC2CC(c3cccnc3)=NO2)cc1 (stereo not drawn)
The “hERG current change (%, negative = inhibition) at 10uM” value of the first is higher: -2.97% for the first, -69.7% for the second.

First: COc1ccc(-c2occ(C(=O)O)c2C(=O)O)cc1
Second: COc1ccc(C2=NN(C(=O)CCC(=O)O)C(c3ccc([N+](=O)[O-])cc3)C2)cc1 (stereo not drawn)
The “hERG current change (%, negative = inhibition) at 10uM” value of the first is lower: -3.07% for the first, 10.2% for the second.

Compared with `CC(=O)N1N=C(c2ccccc2)CC1c1cccc([N+](=O)[O-])c1` (stereo not drawn), `CC(=O)N1N=C(c2ccccc2)CC1c1ccccc1[N+](=O)[O-]` (stereo not drawn) is higher in “hERG current change (%, negative = inhibition) at 10uM” value: -27.3% for the first, 2.95% for the second.

First: CCC(=O)N1N=C(c2ccccc2)CC1c1ccccc1 (stereo not drawn)
Second: CCC(=O)N1N=C(c2ccccc2)CC1c1ccc([N+](=O)[O-])cc1 (stereo not drawn)
The “hERG current change (%, negative = inhibition) at 10uM” value of the first is higher: 2.71% for the first, -53.4% for the second.

First: COc1ccc(C2CC(c3ccc(Cl)cc3)=NN2C(C)=O)cc1 (stereo not drawn)
Second: COc1ccc(C2CC(c3ccc([N+](=O)[O-])cc3)=NN2C(C)=O)cc1 (stereo not drawn)
The “hERG current change (%, negative = inhibition) at 10uM” value of the first is higher: -23.5% for the first, -64.5% for the second.

Compared with `O=C(O)CCC(=O)N1N=C(c2cccs2)CC1c1cccc([N+](=O)[O-])c1` (stereo not drawn), `CC(=O)N1N=C(c2cccs2)CC1c1cccc([N+](=O)[O-])c1` (stereo not drawn) is lower in “hERG current change (%, negative = inhibition) at 10uM” value: 20% for the first, -51.6% for the second.

Compared with `CC(=O)N1N=C(c2ccc([N+](=O)[O-])cc2)CC1c1ccccc1Cl` (stereo not drawn), `CCn1cc([N+](=O)[O-])c(C(=O)N2N=C(c3ccccc3)CC2c2ccc([N+](=O)[O-])cc2)n1` (stereo not drawn) is higher in “hERG current change (%, negative = inhibition) at 10uM” value: -66% for the first, -37.2% for the second.

Compared with `O=C(O)CC1S/C(=N/N=C/C=C/c2ccccc2)NC1=O` (stereo not drawn), `O=C(Nc1ccccc1)/C(=C\c1ccco1)NC(=O)c1ccco1` is lower in “hERG current change (%, negative = inhibition) at 10uM” value: 0.632% for the first, -6.57% for the second.

Compared with `Cc1ccc(-n2c(C)c(C)c3c(NCCO)ncnc32)cc1`, `COc1ccc(CCNC(=O)c2nnn(CC(=O)Nc3ccc(C)cc3C)c2N)cc1OC` is higher in “hERG current change (%, negative = inhibition) at 10uM” value: 6.27% for the first, 13.8% for the second.

First: CSc1nsc(SCC(=O)Nc2nc3ccccc3s2)n1
Second: CCn1c(SCC(=O)Nc2nccs2)nnc1-c1ccco1
The “hERG current change (%, negative = inhibition) at 10uM” value of the first is higher: 9.66% for the first, -10.7% for the second.

Compared with `Cn1c(=O)[nH]c2nnc(-c3ccc(Cl)c(Cl)c3)nc2c1=O`, `Cc1c(NC(=O)c2ccc(F)cc2)c(=O)n(-c2ccccc2)n1C` is higher in “hERG current change (%, negative = inhibition) at 10uM” value: 8.52% for the first, 11.2% for the second.

Compared with `COc1ccc(OC)c(/C=N/NC(=O)c2cnccn2)c1`, `CC(Oc1ccc(Cl)cc1Cl)C(=O)Nc1ncccn1` (stereo not drawn) is lower in “hERG current change (%, negative = inhibition) at 10uM” value: 1.45% for the first, -2.67% for the second.

First: COc1ccccc1CNC(=O)C(=O)NCC1OCCN1C(=O)c1cccs1 (stereo not drawn)
Second: COc1ccccc1CNC(=O)c1cc(-c2ccccc2)nn1CC1CC(c2cccnc2)=NO1 (stereo not drawn)
The “hERG current change (%, negative = inhibition) at 10uM” value of the first is higher: 3.96% for the first, -71.2% for the second.

Compared with `Cc1c(C(=O)N/N=C/c2ccc(-c3ccccc3[N+](=O)[O-])o2)sc(N)c1C#N`, `Cc1ccccc1-c1cc(C(=O)NCc2cccs2)n(CC2CC(c3cccnc3)=NO2)n1` (stereo not drawn) is lower in “hERG current change (%, negative = inhibition) at 10uM” value: 12.1% for the first, -26.2% for the second.

Going from `COc1ccccc1N(C)S(=O)(=O)c1ccc(C(=O)OC(C)C(=O)NCc2ccc3c(c2)OCO3)cc1` (stereo not drawn) to `CC(=O)c1ccc(S(=O)(=O)N(C)CC(=O)Nc2ccc(C)cc2)cc1`, the “hERG current change (%, negative = inhibition) at 10uM” value rises from -41.6% to -0.949%.

Going from `CCc1ccc(NC(=S)NCC2CCCN2CC)cc1` (stereo not drawn) to `CCOC(=O)C1CCCCN1Cc1ccc(C(F)(F)F)cc1` (stereo not drawn), the “hERG current change (%, negative = inhibition) at 10uM” value rises from -32.2% to 7.75%.

Compared with `CCn1c(SCC(=O)OC)nnc1C1CCCCC1`, `CCn1c(SCC(=O)Nc2nc(C)cs2)nnc1-c1ccoc1C` is lower in “hERG current change (%, negative = inhibition) at 10uM” value: 6.57% for the first, -1.96% for the second.

First: CCc1nc(SCc2ccc(Cl)cc2)n[nH]1
Second: COc1ccc(CNC(=O)Cn2ncn3cccc3c2=O)cc1
The “hERG current change (%, negative = inhibition) at 10uM” value of the first is higher: 12% for the first, 3.12% for the second.

First: Cc1occc1-c1nnc(SCC(=O)Nc2nccs2)n1CCc1ccccc1
Second: Cc1csc(NC(=O)CSc2nnc(-c3ccoc3C)n2CCc2ccccc2)n1
The “hERG current change (%, negative = inhibition) at 10uM” value of the first is lower: -60.3% for the first, -59.7% for the second.

Compared with `Cc1csc(NC(=O)CSc2nnc(Cc3cccn3C)n2CCc2ccccc2)n1`, `Cn1cccc1Cc1nnc(SCC(=O)Nc2nccs2)n1CCc1ccccc1` is lower in “hERG current change (%, negative = inhibition) at 10uM” value: -4.35% for the first, -9.58% for the second.

First: Cc1csc(NC(=O)CSc2nnc(-c3ccoc3C)n2C(C)c2ccccc2)n1 (stereo not drawn)
Second: Cc1occc1-c1nnc(SCC(=O)NC(C)(C)C)n1C(C)c1ccccc1 (stereo not drawn)
The “hERG current change (%, negative = inhibition) at 10uM” value of the first is lower: -74.1% for the first, -11.8% for the second.

First: Cc1occc1-c1nnc(SCC(=O)Nc2ccccc2)n1C(C)c1ccccc1 (stereo not drawn)
Second: O=C(CSc1nnc(COc2cccc3ccccc23)o1)N1c2ccccc2CCc2ccccc21
The “hERG current change (%, negative = inhibition) at 10uM” value of the first is lower: -37.6% for the first, 7.68% for the second.

Compared with `COc1cc(C)c(Cl)cc1S(=O)(=O)NCCN1CCOCC1`, `CCOC(=O)c1c(S(=O)(=O)NCCc2ccc(OC)c(OC)c2)c(C)n(C)c1C` is lower in “hERG current change (%, negative = inhibition) at 10uM” value: 15.9% for the first, 4.97% for the second.

Compared with `CCCc1cc(=O)[nH]c(SCC(=O)c2cc(C)n(CC(F)(F)F)c2C)n1`, `O=C(CSc1nnc(CNc2ccc(F)cc2)o1)N1CCN(C(=O)c2ccco2)CC1` is lower in “hERG current change (%, negative = inhibition) at 10uM” value: 7.55% for the first, -50.8% for the second.

First: O=S(=O)(Nc1ccc2c(c1)OCCO2)c1cnc[nH]1
Second: CCCOC(=O)c1cccc(NC(=O)c2cccnc2)c1
The “hERG current change (%, negative = inhibition) at 10uM” value of the first is higher: 7.8% for the first, -39.7% for the second.

Compared with `CC(C)(C)NC(=O)NC(=O)COC(=O)c1cccc(F)c1`, `O=C(COc1ccccc1Cl)NC(=O)NC1CCCCC1` is higher in “hERG current change (%, negative = inhibition) at 10uM” value: -1.01% for the first, 5.11% for the second.

Going from `O=C(CSc1nnc(CNc2ccccc2)o1)N1CCN(C(=O)c2ccco2)CC1` to `O=C(CSc1nnc(COc2cccc3ccccc23)o1)N1CCN(C(=O)c2ccco2)CC1`, the “hERG current change (%, negative = inhibition) at 10uM” value falls from -17.3% to -65.1%.

Compared with `O=C(CSc1nnc(COc2cccc3cccnc23)o1)N1CCN(C(=O)c2ccco2)CC1`, `O=C(NCc1nnc(SCC(=O)N2CCCC2)o1)c1ccco1` is lower in “hERG current change (%, negative = inhibition) at 10uM” value: 0.452% for the first, -7.2% for the second.

Compared with `O=C1CC(c2ccccc2)SC(N(c2ccccc2)c2ccccc2)=N1` (stereo not drawn), `O=C(NCc1cccs1)c1cc(-c2ccccc2)nn1CC1CC(c2cccnc2)=NO1` (stereo not drawn) is lower in “hERG current change (%, negative = inhibition) at 10uM” value: -0.167% for the first, -51.8% for the second.

Going from `Cn1cc(Cl)c(C(=O)NNC(=S)NC2CCCCC2)n1` to `O=C(c1ccco1)N1CCN(C(=S)NC2CC3CCC2C3)CC1` (stereo not drawn), the “hERG current change (%, negative = inhibition) at 10uM” value falls from 15.4% to -67.3%.

Compared with `Cc1cc(C)cc(N2CCCC2=O)c1`, `O=C(Nc1ccc(F)cc1)OC1CN2CCC1CC2` (stereo not drawn) is lower in “hERG current change (%, negative = inhibition) at 10uM” value: 16.3% for the first, -27.5% for the second.

Going from `O=C(N[C@@H]1C[C@H]2CC[C@@H]1C2)c1ccco1` to `O=C(NC1CC2CCC1C2)c1ccco1` (stereo not drawn), the “hERG current change (%, negative = inhibition) at 10uM” value falls from 4.88% to -5.69%.

Going from `O=C(CCC1CCN(C(=O)c2ccco2)CC1)NCc1ccc(F)cc1` to `O=C(CCC1CCN(C(=O)c2ccccc2Cl)CC1)NCc1ccc(F)cc1`, the “hERG current change (%, negative = inhibition) at 10uM” value rises from -72.6% to -18.9%.

First: CCNC(=S)N1CCN(C(=O)c2ccco2)CC1
Second: O=C(c1ccco1)N1CCN(C(=S)NCc2ccc(F)cc2)CC1
The “hERG current change (%, negative = inhibition) at 10uM” value of the first is higher: 5.8% for the first, -53.1% for the second.

Going from `O=C(c1ccco1)N1CCN(C(=S)Nc2ccc(F)cc2)CC1` to `CSc1ccccc1C(=O)N1CCC(CCC(=O)NCc2ccc(F)cc2)CC1`, the “hERG current change (%, negative = inhibition) at 10uM” value falls from -2.5% to -12.4%.

First: COCOc1ccc(-c2oc3c(C/C=C(\C)CCC=C(C)C)ccc(O)c3c(=O)c2OCOC)c(OCOC)c1
Second: COc1ccccc1CNC(=O)c1cc(-c2ccccc2C)nn1CC1CC(c2cccnc2)=NO1 (stereo not drawn)
The “hERG current change (%, negative = inhibition) at 10uM” value of the first is lower: -9.2% for the first, -2.89% for the second.

First: O=C(NCc1ccc(OC(F)(F)F)cc1)c1cc(-c2ccccc2)nn1CC1CC(c2cccnc2)=NO1 (stereo not drawn)
Second: O=C(NCc1ccco1)c1cc(-c2ccccc2)nn1CC1CC(c2cccnc2)=NO1 (stereo not drawn)
The “hERG current change (%, negative = inhibition) at 10uM” value of the first is higher: -57.4% for the first, -63.9% for the second.

Compared with `Cc1ccccc1-c1cc(C(=O)NCC2CC2)n(CC2CC(c3cccnc3)=NO2)n1` (stereo not drawn), `O=C(NCC1CC1)c1cc(-c2ccccc2)nn1CC1CC(c2cccnc2)=NO1` (stereo not drawn) is lower in “hERG current change (%, negative = inhibition) at 10uM” value: -20% for the first, -25% for the second.

First: Cc1ccccc1-c1cc(C(=O)NCc2ccco2)n(CC2CC(c3cccnc3)=NO2)n1 (stereo not drawn)
Second: COCCNC(=O)c1cc(-c2ccccc2)nn1CC1CC(c2cccnc2)=NO1 (stereo not drawn)
The “hERG current change (%, negative = inhibition) at 10uM” value of the first is lower: -15.6% for the first, 2.9% for the second.

Compared with `O=C(c1cc(-c2ccccc2)nn1CC1CC(c2cccnc2)=NO1)N1CCOCC1` (stereo not drawn), `CCOC(=O)c1cc(-c2ccccc2)nn1CC1CC(c2cccnc2)=NO1` (stereo not drawn) is higher in “hERG current change (%, negative = inhibition) at 10uM” value: -4.25% for the first, 3.47% for the second.

`COCCCNC(=O)Cn1ncc2ccsc2c1=O` was tested, and the “hERG current change (%, negative = inhibition) at 10uM” value was 13.6%.
